Among the data in the supplement of paper PMC9262897, “Low-cost anti-mycobacterial drug discovery using engineered E. coli” (Nature Communications, 2022) are growth values, retold here.

± gives the standard deviation of the averaged measurements.

Common to all, as to assay: growth (OD600 after 10 h); higher = more growth (less inhibition)
The subject of experiment [1] is E. coli TESEC Alr+ wild-type control. Conditions: compound 0.1 mM; raw OD600 reference: median of DMSO wells 0.241, cell-free background 0.041. As for the experimental part:
(§1)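 TESEC Mtb Alr E. coli, or the Alr+ wild-type control, in 384-well plates with Prestwick library compounds at 0.1 mM and 1% DMSO, across arabinose induction levels of 1E3 to 1E7 nM. Growth is read as OD600 after 10 h at 37 °C in triplicate biological replicates.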

Experiment [2] deals with E. coli TESEC Mtb Alr. Conditions: compound 0.1 mM. As for the experimental part:
as §1

For experiment [3], the system named is E. coli TESEC Mtb Asd. The conditions noted are these: compound 0.1 mM. The protocol: (§2)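 TESEC E. coli strains in which the native enzyme is deleted and replaced by arabinose-inducible Mtb Asd, DapB, CysH or TrpD, each grown in its selective medium. Strains were screened against the Prestwick library at 0.1 mM and 1% DMSO in 384-well format at low and high arabinose induction. Growth is read as OD600 after 10 h in triplicate.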

The test system of experiment [4] is E. coli TESEC Mtb DapB. Conditions: compound 0.1 mM. As for the experimental part:
as §2

The test system of experiment [5] is E. coli TESEC Alr+ wild-type control. Conditions: compound 0.1 mM; raw OD600 reference: median of DMSO wells 0.49, cell-free background 0.052. The protocol:
(§3)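 TESEC Mtb Alr E. coli (ΔaraC ΔtolC ΔentC Δalr ΔdadX, arabinose-inducible Mtb Alr) or the Alr+ wild-type control strain, grown in defined M9-fructose medium without D-alanine in 96-well plates with Prestwick library compounds at 0.1 mM and 1% DMSO. Low Alr induction is 0.1 µM arabinose and high induction is 10 mM arabinose.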

The subject of experiment [6] is E. coli TESEC Mtb Alr. The conditions noted are these: compound 0.1 mM. The protocol: as §3
The source holds these as a separate data set.

[7] abbreviates: arabinose 1000 nM, raw OD600 reference: median of DMSO wells 0.294, cell-free background 0.041.
[8] abbreviates: arabinose 10000 nM, raw OD600 reference: median of DMSO wells 0.264, cell-free background 0.041.
Where [9] appears, read: arabinose 100000 nM, raw OD600 reference: median of DMSO wells 0.201, cell-free background 0.041.
Setting [10] is: arabinose 1000000 nM, raw OD600 reference: median of DMSO wells 0.193, cell-free background 0.041.
[11] abbreviates: arabinose 10000000 nM, raw OD600 reference: median of DMSO wells 0.146, cell-free background 0.041.
Setting [12] is: arabinose induction (level): High, raw OD600 reference: median of DMSO wells 0.331, cell-free background 0.041.
The mark [13] stands for this setting: arabinose induction (level): Low, raw OD600 reference: median of DMSO wells 0.417, cell-free background 0.041.
[14] abbreviates: arabinose induction (level): High, raw OD600 reference: median of DMSO wells […], cell-free background 0.041.
The mark [15] stands for this setting: arabinose induction (level): Low, raw OD600 reference: median of DMSO wells 0.227, cell-free background 0.041.
Where [16] appears, read: arabinose 100 nM, raw OD600 reference: median of DMSO wells 0.413, cell-free background 0.052.
The mark [17] stands for this setting: arabinose 10000000 nM, raw OD600 reference: median of DMSO wells […], cell-free background 0.052.

`COc1ccc2c(c1)c(CC(=O)OCC(=O)O)c(C)n2C(=O)c1ccc(Cl)cc1` [Acemetacin]: the growth worked out at 0.154 ± 0.0063 in experiment [1]; 0.198 ± 0.012 in experiment [2] (setting [7]); 0.195 ± 0.0045 in experiment [2] (setting [8]); 0.139 ± 0.0049 in experiment [2] (setting [9]); 0.109 ± 0.0015 in experiment [2] (setting [10]); 0.131 ± 0.0045 in experiment [2] (setting [11]). In addition, the growth in experiment [3] (setting [12]) came out at 0.21 ± 0.078; in experiment [3] (setting [13]), 0.211 ± 0.012; in experiment [4] (setting [14]), 0.152 ± 0.0045; in experiment [4] (setting [15]), 0.185 ± 0.024; in experiment [5] it was 0.363 ± 0.021; in experiment [6] (setting [16]), 0.362 ± 0.084. In experiment [6] (setting [17]), this compound returned a growth of 0.183 ± 0.012.

Regarding `Nc1ccc(S(=O)(=O)Nc2ccccn2)cc1` [Sulfapyridine], the growth in experiment [1] was found to be 0.239 ± 0.0046; in experiment [2] (setting [7]) it was 0.295 ± 0.018; in experiment [2] (setting [8]) it was 0.261 ± 0.0053; in experiment [2] (setting [9]), 0.219 ± 0.0099; in experiment [2] (setting [10]), 0.174 ± 0.0063; in experiment [2] (setting [11]), 0.141 ± 0.0049. Also, the growth was determined as 0.354 ± 0.035 in experiment [3] (setting [12]); 0.412 ± 0.015 in experiment [3] (setting [13]); 0.188 ± 0.02 in experiment [4] (setting [14]); 0.215 ± 0.041 in experiment [4] (setting [15]); 0.449 ± 0.0039 in experiment [5]; 0.405 ± 0.013 in experiment [6] (setting [16]). Further, the growth in experiment [6] (setting [17]) was 0.325 ± 0.0082.

As to `CC(C)(O)c1ccccc1CC[C@@H](SCC1(CC(=O)O)CC1)c1cccc(/C=C/c2ccc3ccc(Cl)cc3n2)c1` [Montelukast], the growth amounted to 0.24 ± 0.013 in experiment [1]; 0.281 ± 0.0035 in experiment [2] (setting [7]); 0.317 ± 0.012 in experiment [2] (setting [8]); 0.31 ± 0.019 in experiment [2] (setting [9]); 0.206 ± 0.0075 in experiment [2] (setting [10]); 0.261 ± 0.012 in experiment [2] (setting [11]). Further, the growth in experiment [3] (setting [12]) was determined as 0.219 ± 0.028; in experiment [3] (setting [13]) it was 0.347 ± 0.065; in experiment [4] (setting [14]), 0.183 ± 0.025; in experiment [4] (setting [15]), 0.253 ± 0.023; in experiment [5] it was 0.566 ± 0.061; in experiment [6] (setting [16]), 0.479 ± 0.027. This compound displayed a growth in experiment [6] (setting [17]) of 0.376 ± 0.026.

For `NC(=O)OCC(COC(N)=O)c1ccccc1` [Felbamate], the growth was 0.24 ± 0.0061 in experiment [1]; 0.288 ± 0.0029 in experiment [2] (setting [7]); 0.26 ± 0.0095 in experiment [2] (setting [8]); 0.201 ± 0.023 in experiment [2] (setting [9]); 0.204 ± 0.0095 in experiment [2] (setting [10]); 0.137 ± 0.0061 in experiment [2] (setting [11]). Moreover, the growth in experiment [3] (setting [12]) was 0.423 ± 0.044; in experiment [3] (setting [13]), 0.316 ± 0.031; in experiment [4] (setting [14]) it was 0.224 ± 0.0049; in experiment [4] (setting [15]) it was 0.212 ± 0.0076; in experiment [5], 0.608 ± 0.097; in experiment [6] (setting [16]) it was 0.405 ± 0.011. This compound also had a growth in experiment [6] (setting [17]) of 0.369 ± 0.025.

Consider `COc1cc(NS(=O)(=O)c2ccc(N)cc2)nc(OC)n1` [Sulfadimethoxine], for which the growth in experiment [1] amounted to 0.2298 ± 0.0014; in experiment [2] (setting [7]), 0.264 ± 0.011; in experiment [2] (setting [8]), 0.177 ± 0.01; in experiment [2] (setting [9]), 0.2126 ± 0.0014; in experiment [2] (setting [10]), 0.106 ± 0.0049; in experiment [2] (setting [11]), 0.139 ± 0.0065. Moreover, the growth was found to be 0.266 ± 0.0084 in experiment [3] (setting [12]); 0.403 ± 0.025 in experiment [3] (setting [13]); 0.192 ± 0.0042 in experiment [4] (setting [14]); 0.213 ± 0.015 in experiment [4] (setting [15]); 0.46 ± 0.053 in experiment [5]; 0.425 ± 0.0055 in experiment [6] (setting [16]). This compound displayed a growth in experiment [6] (setting [17]) of 0.332 ± 0.031.

`COc1ccc(C(=O)NCc2ccc(OCCN(C)C)cc2)cc1OC` [Itopride]: the growth turned out to be 0.241 ± 0.0038 in experiment [1]; 0.298 ± 0.0084 in experiment [2] (setting [7]); 0.268 ± 0.011 in experiment [2] (setting [8]); 0.229 ± 0.029 in experiment [2] (setting [9]); 0.176 ± 0.0056 in experiment [2] (setting [10]); 0.159 ± 0.0051 in experiment [2] (setting [11]). Further, the growth in experiment [3] (setting [12]) is 0.303 ± 0.083; in experiment [3] (setting [13]), 0.365 ± 0.11; in experiment [4] (setting [14]) it was 0.228 ± 0.028; in experiment [4] (setting [15]), 0.268 ± 0.025; in experiment [5], 0.475 ± 0.063; in experiment [6] (setting [16]), 0.407 ± 0.015. This compound also gave a growth in experiment [6] (setting [17]) of 0.349 ± 0.0081.

With `NC(=O)c1cnccn1` [Pyrazinamide], the growth in experiment [1] was determined as 0.244 ± 0.0055; in experiment [2] (setting [7]), 0.284 ± 0.01; in experiment [2] (setting [8]) it was 0.267 ± 0.0063; in experiment [2] (setting [9]), 0.208 ± 0.03; in experiment [2] (setting [10]), 0.185 ± 0.007; in experiment [2] (setting [11]), 0.14 ± 0.0018. Further, the growth in experiment [3] (setting [12]) turned out to be 0.289 ± 0.057; in experiment [3] (setting [13]) it was 0.382 ± 0.11; in experiment [4] (setting [14]), 0.195 ± 0.029; in experiment [4] (setting [15]) it was 0.209 ± 0.019; in experiment [5] it was 0.538 ± 0.071; in experiment [6] (setting [16]), 0.421 ± 0.013. For the same compound, in experiment [6] (setting [17]), the growth was found to be 0.366 ± 0.015.

For the compound `NCc1ccccc1CC(=O)N[C@@H]1C(=O)N2C(C(=O)O)=C(CSc3nnnn3CC(=O)O)CS[C@H]12` [Ceforanide], the growth in experiment [1] was 0.3 ± 0.0032; in experiment [2] (setting [7]), 0.324 ± 0.0083; in experiment [2] (setting [8]), 0.167 ± 0.0036; in experiment [2] (setting [9]), 0.238 ± 0.016; in experiment [2] (setting [10]), 0.161 ± 0.0024; in experiment [2] (setting [11]), 0.206 ± 0.0071. In addition, the growth in experiment [3] (setting [12]) was 0.244 ± 0.01; in experiment [3] (setting [13]), 0.315 ± 0.033; in experiment [4] (setting [14]), 0.182 ± 0.012; in experiment [4] (setting [15]), 0.242 ± 0.012; in experiment [5], 0.501 ± 0.055; in experiment [6] (setting [16]) it was 0.108 ± 0.033. The same compound showed a growth in experiment [6] (setting [17]) of 0.303 ± 0.024.
